Assay results reported in PubChem BioAssay.

Experiment: probe aCHRDL2 binding to arrayed compounds – biochemical, biotinylated probe, 635/667 nm fluorescence, primary screen (AID 1100)
Settings: small-molecule microarray, higher = more signal

| Structure (SMILES) | composite z-score |
| --- | --- |
| CO[C@H]1COC(=O)[C@@H](C)COC(=O)[C@H](Cc2ccccc2)NC(=O)CC=C[C@H]1C | -1.09 |
| C=CCC(OC(C)=O)[C@@H]1[C@@H](N(Cc2cccc3ccccc23)C(=O)c2ccc(C)cc2)c2cc(OCCCO)ccc2N1C(=O)c1ccc(-c2ccccc2)cc1 (stereo partly drawn) | 0.322 |
| CC(C)[C@H]1NC(=O)[C@@]23C(=O)N[C@@H](Cc4ccccc4)C2[C@H](C)[C@@]2(C)O[C@H]2C3/C=C/C/C=C\CNC(=O)[C@H](C)NC1=O (stereo partly drawn) | -0.256 |
| CO[C@H]1COC(=O)[C@@H](Cc2ccccc2)NC(=O)[C@@H](C)COC(=O)CC=C[C@@H]1C | -1.46 |
| CN1CCC(CCCO)=CC1C1CC1 (stereo not drawn) | -0.896 |
| CC(C)[Si]1(C(C)C)OCc2cc(C3CC3)nc(-c3ccccc3)c21 | 0.525 |
| O=C1c2ccccc2[C@](Cc2ccccc2I)(C(=O)O)[C@H](c2ccc(CO)cc2)N1C1CCCCC1 | 1.05 |
| C[C@@H]1NC(=O)CC=C[C@@H](C)[C@@H]2C=C[C@H](O)[C@@H](COC(=O)[C@H](C)NC(=O)CC=C[C@@H](C)[C@@H]3C=C[C@H](O)[C@@H](COC1=O)O3)O2 | -0.925 |
| C=CCc1cccc([C@@H]2[C@@H](C)CC[C@H]3C(=O)N4[C@H](c5cccc(CC=C)c5)[C@@H](C)CC[C@H]4C(=O)N23)c1 | 0.175 |
| C=CC[C@@]12N=C(c3ccc(OCCCO)cc3)O[C@@H]1c1ccccc1CN(Cc1ccccc1)C2=O | 0.757 |
| COc1ccc([C@H]2C[C@H]3C(Br)=C[C@]2(OC)C(=O)[C@]32CO2)cc1 | 0.348 |
| C=CCOC(=O)[C@@H]1[C@H]2C(=O)O[C@H](c3ccccc3)[C@H](c3ccccc3)N2[C@H](c2ccc(OCCOC(=O)[C@H]3C[C@H]4C(=O)N5CCC[C@H]5C(=O)N4[C@H]3c3ccc(O)cc3)cc2)[C@@]12C(=O)Nc1ccccc12 | 0.573 |
| CC(=O)NCCCC[C@@H]1NC(=O)[C@@H]2C[C@H](C(=O)NCc3ccc(F)cc3)[C@H](c3cccc(OCCO)c3)N2C1=O | 0.0979 |
| O=C(CS)NCCCCCNC(=O)[C@H]1C[C@H]2C(=O)N3CCC[C@H]3C(=O)N2[C@H]1c1ccc(O)cc1 | -0.196 |
| C=C(COC)/C(=C/C[C@H](OC(C)=O)c1ccc(OCCO)cc1)c1cnc2ccccc2c1 | -0.146 |
| COc1cc([C@@H]2N[C@H](C(=O)O)Cc3c2[nH]c2ccccc32)cc(OC)c1OC | -0.272 |
| C=CC[C@@]1(C(=O)N2CCOCC2)N=C(c2ccc(OCCCO)cc2)O[C@@H]1c1ccccc1 | 0.845 |
| COCCOC(=O)N1C(=O)[C@@]2(c3cc(C#CC4=CCCCC4)ccc31)[C@H](c1ccc(O)cc1)N1[C@H](c3ccccc3)[C@H](c3ccccc3)OC(=O)[C@H]1[C@@H]2C(=O)N1CCCCCCC1 | 0.842 |
| COCCOC(=O)N1C(=O)[C@@]2(c3cc(C#CC4=CCCCC4)ccc31)[C@H](C(=O)NC[C@H](O)c1ccccc1)[C@H]1C(=O)O[C@H](c3ccccc3)[C@H](c3ccccc3)N1[C@@H]2c1ccccc1OCCO | 0.635 |
| C=CC[C@]1(C(=O)NCC(O)CO)N=C(c2ccc(OCCCO)cc2)O[C@H]1c1ccccc1 (stereo partly drawn) | 1.3 |
| C=CCC(OC(C)=O)[C@@H]1[C@@H](N(Cc2cc3ccccc3o2)C(=O)c2ccc(C)cc2)c2cc(OCCCO)ccc2N1C(=O)c1ccc2ccccc2n1 (stereo partly drawn) | 0.504 |
| CC(C)NC(=O)[C@@]1(Cc2ccccc2I)c2ccccc2C(=O)N(C2CCCCC2)[C@H]1c1ccc(CO)cc1 | 0.793 |
| C=C[C@H](OC)[C@@H](OC(=O)Nc1ccc(SC)cc1)c1ccc(OC)c(O)c1 | 0.241 |
| CCc1cccc(NC(=O)O[C@H]2[C@H](OC(=O)Nc3ccccc3)[C@@H](OC(=O)Nc3ccccc3)[C@@H](OC)O[C@@H]2CO)c1 | 0.37 |
| COCCOC(=O)N1C(=O)[C@@]2(c3cc(C#CCC(C(=O)OC)C(=O)OC)ccc31)[C@H](C(=O)N1CCN(c3ncccn3)CC1)[C@H]1C(=O)O[C@H](c3ccccc3)[C@H](c3ccccc3)N1[C@@H]2c1ccc(O)cc1 | 0.733 |
| COc1ccc(-c2cc3c(c(-c4ccccc4)n2)[Si](C(C)C)(C(C)C)O[C@H]3c2ccccc2)cn1 | -0.131 |
| CCC(=O)[C@]12O[C@@]3([C@@H]4C(=O)OCC[C@@H]41)N(Cc1ccccc1)C(C)=C(C(=O)OC)[C@@H](c1ccccc1)N3C2=O | -0.314 |
| CO[C@@H]1COC(=O)[C@H](C)NC(=O)CC=C[C@@H](C)[C@H](NS(=O)(=O)c2ccc(C)cc2)COC(=O)CC=C[C@@H]1C | -0.505 |
